# Results published in PubChem BioAssay AID485367 (National Center for Advancing Translational Sciences (NCATS), 2010).
# Among all 330,000 compounds or so, about 560 (0.17%) were called active. A call without a number means that no potency is given here. About 1% were inconclusive and are not listed. Calls come from the whole dose curve; as a rule, active = well fitted inhibition curve with a large enough effect; inconclusive = small, poorly fitted or top-dose-only effect, or effect the other way; inactive = flat fitted curve, though single readings scatter. Many of the other results were omitted from the sample, so actives are more common in it than they were.
# Target: ATP-dependent 6-phosphofructokinase (Trypanosoma brucei brucei) (UniProt O15648)
# Test: qHTS Assay to Find Inhibitors of T. brucei phosphofructokinase; note: nearly all actives have a fitted effect of over 60% in size
# Settings: T. brucei PFK, ADP-Glo luminescence; series mostly up to 57.5 µM
# Description: NIH Molecular Libraries Probe Production Network [MLPCN] NIH Chemical Genomics Center [NCGC] Grant: 1 R03 MH092153-01 PI Name: Malcolm Walkinshaw, University of Edinburgh NCGC Assay Overview: Various species of the protozoan family Trypanosomatidae are responsible for a range of serious human diseases in tropical and subtropical areas of the world. […] Many of the disorders caused by trypanosomatids are fatal if left untreated, but most currently used drugs are inefficient and toxic. […] Oxidative metabolism involving the mitochondrial tricarboxylic acid cycle and oxidative phosphorylation are repressed in these parasites, and recent RNA interference (RNAi) experiments have shown that even partial depletion of certain individual glycolytic enzymes can lead to the death of cultured parasites. One such glycolytic enzyme, phosphofructokinase (PFK), catalyzes the formation of fructose-1,6-bisphosphate (F1,6BP) and ADP from fructose-6-phosphate (F6P) and ATP, and in many metabolic circumstances makes an important contribution to the control of flux through the glycolytic pathway. As a specific glycolytic target, PFK is particularly attractive as it catalyzes the first irreversible step in glycolysis, and structural and kinetic studies have shown very substantial and essential differences from corresponding host enzymes, allowing for the discovery of parasite-selective inhibitors. The goal of this screen is to find small-molecule inhibitors of T. brucei PFK using a biochemical assay that measures PFK activity as a function of ADP production. A luminescence-based assay for T. brucei PFK activity has been developed which uses luciferase to detect production of ADP. Traditional luciferase-based nucleotide detection reagents rely on ATP production as a direct substrate for the luciferase reaction; however, PFK catalyzes the transfer of a phosphate from ATP to F6P, resulting in the net depletion of ATP. To directly measure the ADP product of the PFK reaction, we used the ADP-Glo detection kit (Promega), which utilizes two separate reactions to 1) deplete all remaining uncatalyzed ATP and 2) convert all remaining ADP to ATP, which is then detected through a traditional luciferase-coupled reaction. Compounds were screened as a concentration-titration series that ranged from 57 uM to 0.7 nM.
# NCGC Assay Protocol Summary: NCGC Assay Protocol Summary: Substrate buffer was dispensed into white, solid 1536-well plates at 3uL/well in 0.1M triethanolamine (TEA) buffer, pH 8.0, containing final concentrations of 5 mM MgCl2, 0.01% Tween20, 0.5 mM fructose-6-phosphate (F6P) and 0.1mM ATP. Then, 23 nL of compounds or DMSO were delivered to each well using a pin tool. One uL T. brucei PFK (0.1M TEA, 0.01% Tween20, 0.1% bovine serum albumin (BSA) and 1.25nM PFK, final concentrations) was then dispensed, and plates were incubated at room temperature for 45 min. The luminescent detection reagent, ADP-Glo (Promega), was then added in two steps: the first reagent, ADP-Glo (which converts remaining uncatalyzed ATP), was added at 2.5uL/well and incubated for ten minutes at room temperature, and the second component, Kinase Detection reagent (which converts ADP to ATP as a substrate for luciferase-based luminescence), was added immediately after at 5uL/well, followed by one final ten minute room temperature incubation. The plates were measured on a ViewLux plate reader for luminescent signal using a clear filter with a one second exposure. The %Activity was determined from the corrected luminescence values. As no specific T. brucei PFK inhibitors have been identified in the literature, 1x (1.25nM) and 0x PFK enzyme controls (untreated) were included to normalize %Activity of identified inhibitors; 0x enzyme values corresponded to 100%Activity (full inhibition), while 1x PFK enzyme values were used to normalize 0%Activity (no inhibition). Concentration-response curves were fitted to the signals arising from the resulting luminescence. […]
# Potency is the fitted concentration of half-maximal effect.
# Chain of ATP-dependent 6-phosphofructokinase (Trypanosoma brucei brucei) (O15648 whole entry, looked up): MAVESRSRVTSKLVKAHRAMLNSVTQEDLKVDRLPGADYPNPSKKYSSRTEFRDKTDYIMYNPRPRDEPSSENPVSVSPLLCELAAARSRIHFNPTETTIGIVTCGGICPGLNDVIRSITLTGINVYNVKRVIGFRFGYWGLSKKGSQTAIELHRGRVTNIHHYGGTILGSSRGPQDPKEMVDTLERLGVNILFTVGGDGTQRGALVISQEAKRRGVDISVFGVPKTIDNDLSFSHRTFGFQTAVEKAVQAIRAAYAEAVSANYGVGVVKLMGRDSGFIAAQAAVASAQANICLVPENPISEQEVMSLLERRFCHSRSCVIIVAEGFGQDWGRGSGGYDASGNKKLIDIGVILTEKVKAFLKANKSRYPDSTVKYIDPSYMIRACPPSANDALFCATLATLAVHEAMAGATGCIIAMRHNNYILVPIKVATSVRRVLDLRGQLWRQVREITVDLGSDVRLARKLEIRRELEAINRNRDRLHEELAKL
row,Compound,Potency
1,CCN(CC(=O)N1CCCC1)S(=O)(=O)c1ccc(F)cc1,inactive
2,Cc1ccc(OCC(=O)N2CCN(C(=O)c3cccnc3)CC2)cc1,inactive
3,Cc1nn(Cc2ccc(F)cc2)c(C)c1NC(=O)c1cccnc1Cl,inactive
4,Cc1cccc(NC(=S)Nc2ccc3cn[nH]c3c2)c1,inactive
5,O=C(CNS(=O)(=O)c1ccc2ccccc2c1)Nc1ccc(F)c(F)c1F,inactive
6,CC1CCN(C(=O)CN(c2ccc(Oc3ccccc3)cc2)S(C)(=O)=O)CC1,inactive
7,Cc1c(Cl)cccc1NC(=O)Nc1ccc(C(=O)N2CCCC2)cc1,inactive
8,CC(C)=CC(=O)Nc1nnc(-c2ccc(F)cc2)s1,inactive
9,Nc1[nH][nH]c(=O)c1N=Nc1ccc2c(c1)OCO2,inactive
10,COCCN1C(=O)N(c2ccc(Cl)cc2)C(=O)C1CC(=O)Nc1cc(OC)cc(OC)c1 (stereo unspecified),inactive
11,O=C(NCC(=O)N1CCCC(C(F)(F)F)C1)c1ccccc1F (stereo unspecified),inactive
12,Nc1nc(SCc2ccc([N+](=O)[O-])cc2)c2ncn(C3OC(CO)C(O)C3O)c2n1 (stereo unspecified),12 µM (active)
13,COc1cccc(CNC(=O)CCC2CCCN(C(=O)c3ccc(F)c(Cl)c3)C2)c1 (stereo unspecified),inactive
14,Cc1ccc(S(=O)(=O)N2CCCCC2)cc1NC(=O)[C@@H]1CCCN1C(=O)c1cccs1,inactive
15,COc1ccc(NS(=O)(=O)c2ccc(C)c(C(=O)NNC(=O)c3csc(N4CCOCC4)n3)c2)cc1,inactive
16,Cc1nn(C(C)CC(=O)O)c(C)c1C (stereo unspecified),inactive
17,COC(=O)COc1ccc2c(c1C)O/C(=C\c1ccco1)C2=O,inactive
18,CC(=O)c1nnn(-c2ccc(Cl)cc2C#N)c1C,inactive
19,O=C(OCC(=O)N1CCc2ccccc21)c1ccc([N+](=O)[O-])cc1,inactive
20,O=C(COC(=O)C12CC3CC(CC(C3)C1)C2)NCc1ccco1,inactive
21,Cc1cccn2c(CN(C)C3CCCc4ccccc43)c(C(=O)N3CCOCC3)nc12 (stereo unspecified),inactive
22,Cc1cc(NC(=O)CCC(=O)N(CC(=O)NCC2CCCO2)c2ccccc2C)no1 (stereo unspecified),inactive
23,CCCc1nn(C)c2c(=O)[nH]c(-c3cc(S(N)(=O)=O)ccc3OCC)nc12,inactive
24,COc1cccc(CNC(=O)C2CC(=O)N(C3CCCCCCC3)C2)c1 (stereo unspecified),inactive
25,CC1(N2CCOCC2)CC2(O)C(=[N+]1[O-])CCc1nonc12 (stereo unspecified),inactive
26,NS(=O)(=O)c1ccc(NC(=S)Nc2ccc(Br)c(Cl)c2)cc1,9.53 µM (active)

row,Compound,Potency
1,CC(C)C[C@H](NC(=O)N1CCn2c1nc1ccccc12)C(=O)NC1CC1,inactive
2,N#CCSc1nn(-c2ccc(F)cc2)c(=S)s1,inactive
3,C=Cn1cc[n+](CC(=O)c2ccc(OC)c(OC)c2)c1,inactive
4,CCOc1cccc(/C=N/N2C(=O)CSC2=S)c1O,7.57 µM (active)
5,O=C(COC(=O)c1cccs1)NCc1cccs1,inactive
6,O=C(CSc1nc2ccccc2c(=O)[nH]1)Nc1nc(-c2ccc(Br)cc2)cs1,2.69 µM (active)
7,O=C1CSC(=S)N1c1ccc(Cl)c(Cl)c1,21.3 µM (active)
8,N#Cc1ccccc1-n1c(N)c(C(=O)N2CCCC2)sc1=S,inactive
9,COc1cc(S(=O)(=O)N2CCOCC2)ccc1NC(=O)COc1ccc(N(C)S(=O)(=O)c2ccc(C)cc2)cc1,inactive
10,OC(CNCC1CCCO1)Cn1c2ccc(Br)cc2c2cc(Br)ccc21 (stereo unspecified),inactive
11,Cc1cccc(NS(=O)(=O)c2ccc(-c3cnc(C4CC4)o3)cc2)c1,inactive
12,Cc1cnc(C(=O)N2CCCC(C(=O)c3ccc(C(F)(F)F)cc3)C2)cn1 (stereo unspecified),inactive
13,FC(F)(F)C1CCCN(c2nsc3ccccc23)C1 (stereo unspecified),6.75 µM (active)
14,O=C(NC(Cc1ccccc1)C(=O)N1CCCC(C(F)(F)F)C1)c1ccccc1 (stereo unspecified),inactive
15,C=CCOc1ccc(/C=C2\SC(=S)N(CCC(=O)O)C2=O)cc1,inactive
16,COc1cc(C2C(N3C(=O)c4ccccc4C3=O)C(=O)N2c2ccc(C)c(C)c2)cc(OC)c1OC (stereo unspecified),inactive
17,CC(NCC(=O)Nc1ccccc1C(=O)NC1CC1)c1ccccc1Cl (stereo unspecified),inactive
18,COC(=O)c1ccc(COc2ccc(/C=C/C(=O)c3ccc(OC)c(CSCC(=O)O)c3)cc2OC)cc1,4.78 µM (active)
19,C/C(=N/Nc1ccc(Cl)cc1)c1cnnc(-c2ccccc2)n1,inactive
20,Cc1cc(C(=O)Nc2c(C)nn(Cc3ccccc3)c2C)on1,inactive
21,Cc1[nH][nH]c(=O)c1C(c1ccc2c(c1)OCO2)c1c(C)[nH][nH]c1=O,23.9 µM (active)
22,CN[C@H](C(=O)NC[C@H]1O[C@@H](n2cnc3c(N)ncnc32)[C@H](O)[C@@H]1O)[C@@H](C)OCc1ccccc1,inactive
23,Cc1ccn2c(=O)c(NC(=O)c3cccc4ccccc34)c(C)nc2c1,inactive
24,CCCNC(=O)NC(=O)COC(=O)CC(NC(N)=O)c1ccc(Cl)cc1 (stereo unspecified),inactive
25,COc1ccc(-c2nc3c(s2)CCc2onc(-c4ccc(OC)cc4)c2-3)cc1,inactive
26,Nc1nc(Nc2ccccc2F)nc(NC2CCCCC2)c1[N+](=O)[O-],inactive

row,Compound,Potency
1,Cc1cccc(NC(=S)NC23CN4CN(CN(C4)C2)C3)c1,inactive
2,CC(C)CN(CC(C)C)CC(O)CN(c1ccccc1)S(=O)(=O)c1ccccc1[N+](=O)[O-] (stereo unspecified),inactive
3,CCN(CC)CCn1cnc2c1c(=O)n(CCOC(=O)c1cc(OC)c(OC)c(OC)c1)c(=O)n2C,inactive
4,O=C(CCn1nnc2ccccc21)OCC(=O)c1ccc([N+](=O)[O-])cc1,inactive
5,O=C(Nc1ccncc1)c1ccc(Cl)c([N+](=O)[O-])c1,26.9 µM (active)
6,CCOC(=O)N1CCN(C(=O)CN(C2CCCCC2)S(C)(=O)=O)CC1,inactive
7,Cc1ccc(/C=C2/SC(=S)N(CCC(=O)NCCCN3CCOCC3)C2=O)cc1,inactive
8,Cc1c(C)c2ccc(OCC(=O)N3CCC(C(=O)O)CC3)c(C)c2oc1=O,inactive
9,Cc1nc(SCc2ccc(F)cc2)c([N+](=O)[O-])[nH]1,inactive
10,CCC(C)c1ccc(NC(=O)COC(=O)C2CCCC2)cc1 (stereo unspecified),inactive
11,O=C(NC1CCN(Cc2ccccc2)CC1)c1cc(Br)c(Br)[nH]1,inactive
12,Cc1ccc2c(C)c(C(=O)N(C)CCC3CCCCO3)oc2c1C (stereo unspecified),inactive
13,O=C(Cn1c(COc2ccccc2)nc2ccccc21)Nc1cc(Cl)c(Cl)cc1Cl,inactive
14,Cc1cc(C)cc(C(=O)N2CCN=C2SCc2ccc([N+](=O)[O-])cc2)c1,inactive
15,COc1cc(NC(=O)COC(=O)CSc2ccc3ccccc3c2)c(C)cc1[N+](=O)[O-],inactive
16,O=C1CCN(Cc2ccccc2)CCN1[C@H](CSc1ccccc1)c1ccccc1,inactive
17,Cc1cc(NC(=O)COC(=O)/C=C/c2ccc(C)o2)no1,inactive
18,CN1CCN(c2ccc(S(=O)(=O)N3CCOCC3)cc2NC(=O)CCc2ccccc2)CC1,inactive
19,CCOc1ccc(NC(=O)c2ccc(CSc3nnnn3C)cc2)cc1,inactive
20,CS(=O)(=O)N(CC(=O)N1CCOCC1)c1cccc(Cl)c1Cl,inactive
21,Cc1ccccc1NC(=O)Cc1nc(COC(=O)c2cccnc2Cl)cs1,inactive
22,O=C(C1CCN(c2nnc(-n3cccc3)s2)CC1)N1CCc2ccccc2C1,inactive
23,CN(Cc1ccc(CNC[C@H]2O[C@@H](n3cnc4c(N)ncnc43)[C@H](O)[C@@H]2O)o1)S(C)(=O)=O,inactive
24,CCCN1C2CCCC1CC(NC(=O)NC13CC4CC(CC(C4)C1)C3)C2 (stereo unspecified),inactive
25,COc1ccc(/C=C/C(=O)c2ccc(NS(=O)(=O)c3ccc(C)cc3)cc2)cc1O,inactive
26,COc1ccccc1N(CC(=O)Nc1ccc(C)cc1Cl)S(=O)(=O)c1cccs1,inactive

row,Compound,Potency
1,COc1ccc(Cl)cc1NC(=O)NC(C)C(C)(C)C (stereo unspecified),inactive
2,CC1CCC(NC(=O)CN(C)S(=O)(=O)c2ccc3c(c2)c(=O)n(C)c(=O)n3C)CC1 (stereo unspecified),inactive
3,O=C(CNC(=O)C1COc2ccccc2O1)N/N=C/c1cc(Br)c(O)c(Br)c1 (stereo unspecified),inactive
4,Cc1nc2ccccc2c(=O)n1NC(=O)c1ccccc1,inactive
5,Cc1ccc(-c2nn(-c3ccccc3)cc2/C=C2\SC(=S)N(CCCCCC(=O)O)C2=O)o1,4.78 µM (active)
6,O=c1ccc2c(-c3ccccc3S(=O)(=O)O)c3ccc(O)c(O)c3oc-2c1O,2.39 µM (active)
7,O=C(CN(CC1CCCO1)C(=O)CNS(=O)(=O)c1ccc(F)cc1)NCc1ccco1 (stereo unspecified),inactive
8,CC1=NN(c2cccc(Cl)c2)C(=O)C12CC(C)=C(C)CS2 (stereo unspecified),inactive
9,O=C(COc1nsnc1N1CCOCC1)Nc1ccccc1Cl,inactive
10,Cc1ccc(C2CC(c3cccc(Br)c3)n3nc(N)nc3N2)cc1 (stereo unspecified),inactive
11,CC(Oc1cc2oc(=O)c3c(c2cc1Cl)CCCC3)C(=O)NCc1ccncc1 (stereo unspecified),inactive
12,CN1C(CC(=O)Nc2ccc(Br)cc2)c2ccccc2CC1(C)C (stereo unspecified),inactive
13,CCOc1ccc(C(c2c(C)[nH][nH]c2=O)c2c(C)[nH][nH]c2=O)cc1OCC,inactive
14,O=C(COC(=O)CCC(=O)c1cccs1)NCc1ccco1,6.75 µM (active)
15,Cc1cccc(-n2c(N)c(C(=O)N3CCN(C)CC3)sc2=S)c1,12 µM (active)
16,Cc1ccc(-n2c(N)c(C(=O)N3CCOCC3)sc2=S)c(C)c1,inactive
17,Cc1ccc2c(=O)cc(C(=O)NCCc3ccc(S(N)(=O)=O)cc3)oc2c1C,inactive
18,CC(CN1CCC(n2nccc2NC(=O)C2CCCC2)CC1)c1ccccc1 (stereo unspecified),inactive
19,COc1ccc(CCNC(=O)c2cnc(Cl)c(Cl)c2)cc1,inactive
20,O=C(COC(=O)CCCN1C(=O)c2cccc3cccc(c23)C1=O)NC1CCS(=O)(=O)C1 (stereo unspecified),inactive
21,Nc1cc(N)nc(SCc2ccc(Cl)cc2)n1,inactive
22,COc1ccc(C(=O)/C=C/c2ccc(-c3ccccc3)cc2)cc1CSCC(=O)O,inactive
23,Cc1c(CC(=O)N2CCN(C(=O)C3COc4ccccc4O3)CC2)c(=O)oc2c(O)c(O)ccc12 (stereo unspecified),4.78 µM (active)
